# Screening results as filed in PubChem BioAssay.
# Compounds with a hit are over-represented: about 3.5% of the library has one in this group of screens.
# HSP90 inh: inhibitors of HSP90 luciferase refolding in rabbit reticulocyte lysate. luciferase refolding luminescence, 3 h. inhibition, % at 5.6 µM. 290,000 tested, 0.91% active;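 active = inhibition above the screen-wide mean plus 3 SD, computed separately per campaign, cut at about 16% in these data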;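 note: 0% = DMSO wells and 100% = 60 µM geldanamycin wells; inhibitors lower the luminescence because luciferase stays unfolded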
# TROY signal inh: inhibitors of TROY-dependent NF-kB signaling; Q293 LMP1-TROYcd NF-kB luciferase reporter, 4 h; inhibition, % at 10 µM; 360,000 tested, 0.98% active; AID 1347056;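 active = compounds whose plate-normalised and pattern-corrected inhibition of the luciferase reporter signal at the single screening dose is 50% or more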
# PPC-1+TRAIL kill: kills PPC-1 cancer cells in the presence of TRAIL; 220,000 tested, 0.41% active; PPC-1 cells + TRAIL, ATPLite viability luminescence; cell killing (% activity), % at 4 µM or 5 µM;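 active = cell killing above 50% in the first pass at 4 µM, then a duplicate retest at 5 µM averaging 50% or more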;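 note: plate controls were cells with TRAIL plus DMSO for no effect and medium-only wells lacking cells for full effect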
# C8 TRAIL sens: sensitizes caspase-8 expressing cells to TRAIL. NB7+C8 cells + TRAIL, ATPlite viability luminescence. AID 624354. 360,000 tested, 1% active. inhibition (viability loss, TRAIL sensitization), % at 10 µM;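 active = compounds causing at least 50% loss of cell viability in the single-dose screen, relative to plate controls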
# Platelet DG rel: modulates dense granule release in human platelets; human platelet-rich plasma, SFLLRN dense granule ATP release, luminescence; inhibition, %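 (compounds screened at 7.5 µM in platelet-rich plasma)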; 300,000 tested, 0.22% active; AID 1663;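 active = mean replicate score, as percent of positive control, at or above 50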
# TWEAK Fn14 block: inhibitors of TWEAK-Fn14 interaction signaling; TWEAK-stimulated Fn14 reporter cells, luciferase luminescence, 8 h; inhibition, % at 10 µM; 360,000 tested, 2% active; in the data active = inhibition above about 50%
# An asterisk follows results filed as active; / = not tested or not shown.
SMILES,HSP90 inh,TROY signal inh,PPC-1+TRAIL kill,C8 TRAIL sens,Platelet DG rel,TWEAK Fn14 block
O=c1[nH]c(=O)n(-c2cccc3ccccc23)c(O)c1C=NCCCn1ccnc1,1.5,15.7,-11.0,-11.5,4.2,62.1*
S=C(NCCc1ccccc1)N1Cc2ccccc2-n2nncc2C1,/,3.9,/,0.5,/,-2.5
CCOc1ccc(-c2c(C)n(-c3ccc(OCC)cc3)c3[n+]2CCCCC3)cc1,7.5,57.4*,48.0,51.7*,12.2,87.3*
COC(=O)C1=C(c2ccccc2OCc2ccccc2)C[C@@H]2CC[C@H]1N2C(=O)NCCc1ccc(F)cc1,/,4.9,/,14.3,/,-13.7
O=c1[nH]c(=S)n(-c2ccc(Br)cc2)c(O)c1C=Nc1ccc(N2CCOCC2)cc1,2.2,37.2,28.0,9.6,-8.6,47.8
O=C(Cc1ccccc1)N1CCN(Cc2ccc(Cl)cc2)CC1,/,7.5,/,7.6,/,1.3
CCCCCN1C(=O)c2cc(OC)ccc2[C@@]2(C(=O)OCC)Cc3cc(Cl)ccc3[C@@H]12,/,51.8*,/,84.7*,/,76.7*
Oc1ccc(CCNCc2cc3c(cc2Br)OCO3)cc1,/,8.2,/,-4.2,/,-3.7
Cn1c(NN=O)nc2ccccc21,-1.5,7.7,38.8,57.0*,1.6,-31.5
C[C@]12CCC3C(CC[C@H]4C[C@H](N)CC[C@]34C)C1CC[C@H]2O (stereo not given in full),-0.6,-3.0,/,-3.4,-1.7,-24.0
O=C1NCN(c2ccccc2)C12CCN(C(c1cccc3ccccc13)c1nnnn1-c1ccc3c(c1)OCCO3)CC2 (stereo not given),/,10.2,/,-9.7,/,36.9
Oc1cc(Cl)c(Cl)c(Cl)c1Cl,/,54.0*,/,-1.4,/,15.5
CCN(CCNc1ccc([N+](=O)[O-])c2cccnc12)S(=O)(=O)c1ccccc1,-0.4,-6.0,0.4,0.8,-5.6,-16.7
Cc1cc2c(C(C)C)c(O)c(O)c(C=O)c2c(O)c1-c1c(C)cc2c(C(C)C)c(O)c(O)c(C=O)c2c1O,-8.7,66.0*,5.4,32.4,/,102.1*
COc1ccc(-c2nc3ccc(Br)cn3c2CC(=O)N2CCCC2)cc1OC,/,-15.2,/,-9.0,/,-12.4
C=CCn1c(O)c(C(C)=NCc2cc(OC)cc(OC)c2)c(=O)[nH]c1=O,-2.0,-3.8,28.3,81.6*,5.5,17.3
CCOc1ccc(N2C(=O)/C(=C/c3ccco3)C(=O)NC2=S)cc1,5.4,-4.2,/,-6.5,-6.6,57.0*
Clc1cccc(N2Cc3cc(-c4ccccc4)ccc3-n3nncc3C2)c1,/,-14.3,/,-1.5,/,49.9
Cc1c(NS(=O)(=O)c2ccccc2)ccc([N+](=O)[O-])c1Cl,/,59.5*,/,7.7,/,46.0
CCOC(=O)[C@]12Cc3cc(Cl)ccc3[C@H]1N(Cc1ccccc1)C(=O)c1cc(OC)ccc12,/,28.9,/,88.6*,/,52.4*
O=C(NC1CC1)C1CSC(c2cccnc2)=N1 (stereo not given),2.7,3.3,0.1,5.7,-3.4,7.0
C=CCn1c(O)c(C(C)=NCc2cccnc2)c(=O)[nH]c1=O,1.2,4.1,11.1,-14.5,-2.8,-6.5
CC1OC(OC2C=C3CCC4C(CCC5(C)C(c6ccc(=O)oc6)CCC45O)C3(C)CC2)C(O)C(OC2OC(CO)C(O)C(O)C2O)C1O (stereo not given),/,40.4,/,74.5*,/,85.8*
Oc1cc(Cl)c(Cl)c(Cl)c1,/,55.2*,/,1.9,/,49.1
O=C1NC(=O)C2(CCCC2)C(=O)N1,/,8.8,/,-5.7,/,2.2
SMILES,HSP90 inh,TROY signal inh,PPC-1+TRAIL kill,C8 TRAIL sens,Platelet DG rel,TWEAK Fn14 block
COc1ccc(CN2Cc3cnnn3-c3ccccc3C2C#N)cc1 (stereo not given),/,46.3,/,47.9,/,74.2*
CCCCCc1nc2ccccc2c(=O)n1-c1ccccc1[N+](=O)[O-],2.0,2.9,19.6,-4.5,7.2,-11.0
O=[N+]([O-])c1ccc(N2CCOCC2)c2c1no[n+]2[O-],/,37.6,/,93.6*,/,103.3*
COc1cccc(C(=O)C2CCCN(Cc3cccc4c3OCO4)C2)c1 (stereo not given),-3.0,4.7,5.6,-3.0,10.2,10.4
C[C@]12C[C@H](O)[C@@H](O)CC1=CCC1C2CC[C@@]2(C)C1CC[C@@H]2O (stereo not given in full),/,2.4,/,-7.6,/,-6.2
Cc1ccc(-c2cc(-c3ccc(C)cc3)[n+](-c3ccccc3)c(-c3ccc(C)cc3)c2)cc1,/,71.4*,/,70.9*,6.7,91.6*
CC(CCN1CC1)=NNC(=O)Nc1cccc2ccccc12,/,36.6,/,2.3,/,58.3*
CC(C)CCC1(CCO)C(=O)NC(=S)NC1=O,/,-6.1,/,-22.1,/,-20.0
COC(=O)[C@@H]1[C@@H](C(=O)OC)C2(c3ccccc3-c3ccccc32)N(c2ccc(Cl)cc2)N1C#N,10.1,83.8*,25.9,91.7*,13.1,26.1
N#CC1c2ccccc2-n2nncc2CN1Cc1cc(Cl)cc(Cl)c1 (stereo not given),/,90.6*,/,75.9*,/,107.1*
COC(=O)C1=C(c2c(C)noc2C)C[C@@H]2CC[C@H]1N2C(=O)NC1CCCCC1,/,2.2,/,15.2,/,-3.1
COC(=O)[C@]12OC[C@]34C([C@@H](O)[C@@H]1O)[C@]1(C)CC(=O)C(O)=C(C)[C@@H]1C[C@H]3OC(=O)[C@H](O)[C@@H]24 (stereo not given in full),/,78.7*,28.1,39.2,5.1,95.2*
CC1CN=C(Nc2ccccc2)S1 (stereo not given),-4.4,4.8,28.4,7.1,-34.4,-8.3
COc1ccc(CNC(=O)C(NC(C)=O)C(C)C)cc1OC (stereo not given),8.9,-9.2,16.8,-8.0,-5.5,1.6
O=C(c1ccc(Cl)cc1)C1CCCN(Cc2cccc3cnccc23)C1 (stereo not given),-1.6,85.2*,16.5,16.4,30.2,20.9
CC1CC(C)CC(C)C(O)C(C#N)=CC=CCC(C2CCCC2C(=O)O)OC(=O)CC(O)C(C)C1 (stereo not given),/,81.5*,/,65.8*,/,100.0*
C=C1C(=O)OC2CC3(C)OC3CCC(C)=CC(OC(C)=O)C12 (stereo not given),/,52.4*,/,7.9,/,75.8*
CC1CCCC(C)N1/N=C/c1c[nH]c2ccc(Br)cc12 (stereo not given),0.1,4.0,15.4,3.9,7.5,0.5
CC(=O)OCC12CC(OC(=O)CC(C)C)C(C)=CC1OC1C(O)C(OC(C)=O)C2(C)C12CO2 (stereo not given),/,82.1*,/,56.5*,/,92.8*
COc1ccc(OC)c(CNCCc2ccc(OC)c(OC)c2)c1,0.8,-1.8,/,3.6,4.8,-1.3
N#Cc1ccccc1Cn1cc(C(=O)c2ccco2)c2ccccc21,-0.1,0.9,5.3,4.8,0.4,-0.9
Oc1ccc2c3c1OC1c4[nH]c5ccccc5c4C[C@@]4(O)C(C2)N(CC2CC2)CC[C@]314 (stereo not given in full),/,6.0,/,-25.7,/,3.3
Cc1nc2ccsc2c(=O)n1-c1ccccc1Cl,/,4.3,/,-2.2,8.0,8.0
CCOC(=O)[C@]12Cc3cc(OC)ccc3[C@H]1N(Cc1ccccc1)C(=O)c1cc(OC)ccc12,/,16.5,/,12.5,/,22.4
CCOC(=O)[C@]12Cc3cc4ccccc4cc3[C@H]1N(Cc1ccccc1)C(=O)c1ccccc12,/,30.7,/,66.7*,/,68.3*
